# Screening results deposited in PubChem by several laboratories.
# PG9 binder = binders of HIV-1 gp120 antibody PG9, primary screen, biochemical, TR-FRET; HIV-1 gp120 / PG9 antibody interaction; TR-FRET gp120-PG9 antibody binding; inhibition, % at 6.7 µM; hit rate 0.43% among 360,000; AID 624416, 2012; in the data active means inhibition above about 8.5%
# MBD2 inh = inhibitors of MBD2 binding to methylated DNA, primary screen, biochemical, TR-FRET, DNA-binding domain, human. Methyl-CpG-binding domain protein 2 (Homo sapiens), Q9UBB5. MBD2 binding to methylated oligonucleotide. inhibition, % at 4.4 µM. hit rate 0.31% among 370,000. AID 686964, 2013; in the data active means inhibition above about 13%
# rCAG RNA binder = binders of r(CAG) RNA repeats, primary screen, biochemical, fluorescence; r(CAG) RNA repeat, TO-PRO-1 dye displacement fluorescence; inhibition, % at 3 µM; hit rate 1.3% among 370,000; AID 651821, 2012;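 active means inhibition above the plate cutoff, the mean of all test compounds on that plate plus 3 SD, cut at about 35% in these data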;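 further: 0% = DMSO alone and 100% = 100 µM mitoxantrone as full dye displacement; higher means more dye released from RNA so lower well fluorescence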
# LEDGF integ inh = blockers of LEDGF/p75-dependent integrase strand transfer – biochemical, TR-FRET, high throughput, primary screen. HIV-1 integrase (with human LEDGF/p75). TR-FRET IN-LEDGF/p75 DNA integration, Eu/Cy5. inhibition, % at 3.7 µM. hit rate 0.64% among 370,000. AID 743269, 2014;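 active means inhibition above the screen-wide mean plus 3 SD, cut at about 13% in these data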;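 further: signal is the Cy5 over europium emission ratio at 671 and 618 nm; 0% = plate median of compound wells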
# DNMT1 block = human DNMT1 methyltransferase inhibitors, primary screen, biochemical, molecular beacon, fluorescence, HinP1I cleavage, uHTS | inhibition (reported as % activation of signal), % at 10 µM | DNA (cytosine-5)-methyltransferase 1 (Homo sapiens), P26358 | AID 588458, 2011 | hit rate 0.83% among 360,000; in the data active means inhibition above about 50%
# UHRF1 MBD2 ctr = UHRF1 methylated DNA binding inhibitors, primary screen, counter-screen for MBD2 inhibitor project, biochemical, TR-FRET, human UHRF1, single concentration | UHRF1 binding to methylated oligo | inhibition, % at 4.4 µM | hit rate 0.75% among 370,000 | AID 687016, 2013; in the data active means inhibition above about 21%;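 further: UHRF1 SRA domain binding a hemimethylated CpG hairpin DNA probe; 0% = median of test compound wells and 100% = reference inhibitor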
# rCAG bind conf = small molecules binding CAG repeat RNA – biochemical, fluorescence, confirmation. inhibition, % at 3 µM. AID 652065, 2013. r(CAG) RNA repeat, TO-PRO-1 dye displacement fluorescence. hit rate 70% among 4,300. shares compounds with rCAG RNA binder;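 active means inhibition above a per-plate cutoff, the mean inhibition of sample wells plus 3 SD, cut at about 35% in these data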;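 further: loss of TO-PRO-1 fluorescence as compound displaces dye from 1x1 AA loop RNA; 0% = DMSO only wells and 100% = 100 µM mitoxantrone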
# DNA CAG counter = displacement of TO-PRO-1 from CAG DNA duplex, counter-screen for rCAG RNA repeat binder project, biochemical, fluorescence, TO-PRO-1 dye, d(CAG) DNA oligo. shares compounds with rCAG RNA binder. d(CAG) DNA oligo TO-PRO-1 dye displacement. inhibition, % at 3 µM. hit rate 94% among 4,300. AID 652068, 2013;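 active means inhibition above its plate's cutoff, the mean test-well inhibition plus 3 SD, cut at about 4.8% in these data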;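 further: 0% = DNA dye mix with DMSO and 100% = 100 µM mitoxantrone; hits displace the dye from DNA and so lower well fluorescence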
# * hit, by the source's call; . = no result shown. This is a sample that favours compounds with a hit; in the whole collection about 3.5% have one here.
SMILES,PG9 binder,MBD2 inh,rCAG RNA binder,LEDGF integ inh,DNMT1 block,UHRF1 MBD2 ctr,rCAG bind conf,DNA CAG counter
Cc1ccccc1S(=O)(=O)N1C(c2ccc(Cl)cc2)CC=C(C(=O)O)C1c1cccc(Cl)c1 (configuration not stated),0,0,84*,3,.,2,77*,40*
CCN(CCCNc1cc2c(c(N)c1S(=O)(=O)O)C(=O)c1ccccc1C2=O)c1ccccc1,-21,1,73*,-2,24,19,81*,54*
O=C(CSc1nnnn1-c1ccc(F)cc1)Nc1ccccc1F,-1,-2,-2,2,1,-2,.,.
COc1ccc(-c2csc(NC(=O)c3ccccc3Br)c2C(=O)O)cc1,5,5,55*,8,3,3,36*,10*
O=c1cc(-c2cc3ccccc3o2)c2cc(O)ccc2o1,.,.,.,.,-2,.,.,.
COc1ccccc1/C=C/C=N/n1c(-c2cc(-c3ccccc3)n[nH]2)n[nH]c1=S,4,-1,44*,-9,-20,1,63*,25*
COc1ccc2oc3cc(NCCN(C)C)ccc3c(=O)c2c1,4,9,4,1,16,5,.,.
O=S(=O)(Nc1ccc(F)cc1)c1ccc(S(=O)(=O)N2CCOCC2)cc1,1,3,4,-3,0,18,.,.
Cc1c(C(=O)O)oc2ccc(S(=O)(=O)N(CC(C)C)CC(C)C)cc12,-1,-5,46*,2,1,-1,25,3
CN(C)C(=O)CN1C(=O)NC2(CCc3ccccc32)C1=O (configuration not stated),-3,-3,1,2,-1,-2,.,.
COc1ccc(NS(=O)(=O)c2ccc(C)c(C(=O)NCCCN3CCCC3=O)c2)cc1,0,5,8,3,-1,-3,.,.
CCOC(=O)c1nn(-c2ccc(C)cc2)c(=O)cc1OCC(=O)Nc1cc(C)ccc1OC,-1,-4,0,2,9,-1,.,.
O=C(/C=C/c1ccc2c(c1)OCO2)Nc1nc2ccccc2s1,2,0,0,2,39,-1,.,.
O=C(Nc1c(-c2ccc3c(c2)OCO3)[nH][nH]c1=O)c1ccccc1,-3,1,3,7,15,9,.,.
O=C(O)c1ccccc1NS(=O)(=O)c1cccc(NS(=O)(=O)c2cc(Br)ccc2Br)c1,-1,-1,69*,8,7,-2,61*,22*
COc1cc(C2CC(=O)N3CN(Cc4ccco4)CSC3=C2C#N)ccc1OCc1ccccc1 (configuration not stated),0,-3,42*,0,-29,-4,21,9.8*
CC(O)c1cccc(NC(=O)Nc2cccc(NC(=O)Nc3cccc(C(C)O)c3)c2)c1 (configuration not stated),-1,8,11,-1,-9,-1,.,.
CC(C1CCN(Cc2cn(C)nc2-c2cccc(Cl)c2)CC1)N1CCOCC1 (configuration not stated),0,3,-11,-2,0,2,.,.
O=S(=O)(Nc1nccs1)c1ccc(NCc2cc(Br)cc(Br)c2O)cc1,0,-5,58*,5,-8,0,41*,14*
COc1ccc(-n2nnnc2C2(C)CCC(=O)N2Cc2ccccc2)cc1 (configuration not stated),0,-1,0,1,.,-2,.,.
COc1ccc(/C=C/C(=O)Nc2c(C(=O)O)[nH]c3ccccc23)cc1OC,-4,1,38*,-5,-1,2,26,7.0*
Cc1ccc(S(=O)(=O)N2[C@@H](c3ccc(Br)cc3)C(C(=O)O)=CC[C@H]2c2ccc3c(c2)OCO3)cc1,1,1,67*,1,3,0,60*,23*
O=C(O)c1cc(-c2ccc(/C=N/Nc3ccc(Cl)cc3)o2)ccc1Cl,-1,3,67*,4,4,-6,67*,28*
CCc1ccc(S(=O)(=O)N2CCN(Cc3ccco3)CC2)cc1,3,5,-7,-6,4,1,.,.
CCn1nc(C(=O)Nc2ccc(S(=O)(=O)Nc3nccs3)cc2)c2ccccc2c1=O,-1,5,42*,1,2,-4,56*,18*
SMILES,PG9 binder,MBD2 inh,rCAG RNA binder,LEDGF integ inh,DNMT1 block,UHRF1 MBD2 ctr,rCAG bind conf,DNA CAG counter
COc1ccc(NC(=O)CCc2nnc3ccc(NCc4ccc5c(c4)OCO5)nn23)cc1,0,-1,2,1,0,0,.,.
Cc1c(NC(=O)c2ccccc2NS(=O)(=O)c2ccc(Br)cc2)c(=O)n(-c2ccccc2)n1C,0,-4,42*,-3,0,1,47*,14*
O=[N+]([O-])c1cccc(N/N=C/c2cc([N+](=O)[O-])ccc2O)c1,-1,-4,36*,10,-8,-1,27,10*
NC(=O)CC(NC(=O)Cc1ccc(Br)cc1)c1ccc(N2CCC(N3CCCC3)CC2)c([N+](=O)[O-])c1 (configuration not stated),2,-6,1,0,3,-4,.,.
O=C1NCCC12C(=O)Nc1ccccc12 (configuration not stated),1,0,2,-4,0,2,.,.
O=C(O)C1CCCN(S(=O)(=O)c2ccc(Cl)s2)C1 (configuration not stated),0,0,3,4,2,-1,.,.
CCOc1ccc(NS(=O)(=O)c2ccc(Cl)c(N=Nc3c(O)[nH]c(=S)[nH]c3=O)c2)cc1Br,-2,0,93*,2,-7,-1,93*,66*
